The record followed here is PubChem BioAssay (NCATS).

Results filed as inconclusive are left out. The source made the active and inactive calls. Unless noted, calls come from the whole dose curve; as a rule, active = well fitted curve in the direction sought with a large enough effect; inconclusive = small, poorly fitted or top-dose-only effect, or another doubt; inactive = no such curve, though single readings can be large; an effect the other way counts as inactive or inconclusive.

Test [1] concerns the target Lysosomal acid glucosylceramidase (Homo sapiens) (UniProt P04062). Kind of test: Glucocerebrosidase-p2 (AID 348; in the data active = potency below about 10 µM; note: potency is the fitted concentration of half-maximal effect). The note with it: purified GBA, blue fluorogenic substrate, 40 min. A digest of the protocol: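 Normal human glucocerebrosidase (0.2 nM) with blue fluorogenic substrate (80 uM final) in citrate/phosphate pH 5.9 with 10mM sodium taurocholate, 0.01% tween-20; 40 min RT, NaOH/glycine stop; fluorescence Ex 365/Em 440; AC50 from a titration from 0.6 nM upwards.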

Test [2] deals with Glucocorticoid receptor (Homo sapiens) (UniProt P04150). In words: GR-GFP Redistribution (AID 450;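 active = compounds whose dose series gives a full or clear partial fitted curve of increased nuclear translocation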; note: potency is the fitted concentration of half-maximal effect). Conditions: U2OS GR-GFP nuclear translocation, laser cytometry, 2 h.
Sequence of Glucocorticoid receptor (Homo sapiens) (P04150 whole entry, looked up): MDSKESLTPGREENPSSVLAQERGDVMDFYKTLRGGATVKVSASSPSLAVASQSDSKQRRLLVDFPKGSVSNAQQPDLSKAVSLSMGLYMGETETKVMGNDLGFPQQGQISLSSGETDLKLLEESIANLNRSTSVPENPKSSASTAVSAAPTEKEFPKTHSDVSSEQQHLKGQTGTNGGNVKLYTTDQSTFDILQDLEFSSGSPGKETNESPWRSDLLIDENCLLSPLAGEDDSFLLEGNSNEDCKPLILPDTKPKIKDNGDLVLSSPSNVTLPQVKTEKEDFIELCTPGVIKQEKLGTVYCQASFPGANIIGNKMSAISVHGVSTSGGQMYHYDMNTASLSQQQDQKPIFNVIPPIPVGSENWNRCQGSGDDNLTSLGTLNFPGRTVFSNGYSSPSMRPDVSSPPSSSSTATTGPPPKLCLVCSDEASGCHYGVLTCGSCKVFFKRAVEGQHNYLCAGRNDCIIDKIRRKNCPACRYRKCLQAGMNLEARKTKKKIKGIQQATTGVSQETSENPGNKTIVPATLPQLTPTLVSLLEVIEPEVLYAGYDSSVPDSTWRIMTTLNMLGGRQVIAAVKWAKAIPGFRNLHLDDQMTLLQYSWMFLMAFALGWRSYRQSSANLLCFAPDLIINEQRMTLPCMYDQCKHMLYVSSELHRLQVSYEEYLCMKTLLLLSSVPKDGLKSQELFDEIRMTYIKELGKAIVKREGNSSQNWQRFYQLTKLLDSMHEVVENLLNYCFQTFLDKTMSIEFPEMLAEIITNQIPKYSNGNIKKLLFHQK
Test [3] has the same target. In words: GR-EFC Redistribution (AID 451; calls by dose curve; note: potency is the fitted concentration of half-maximal effect). The note with it: CHO-K1 GR-EFC translocation, beta-gal luminescence, 2 h. A digest of the protocol:
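CHO-K1 cells expressing nuclear EA and GR-ED fragments of b-gal; compounds titrated up to 46 uM final, 2 h at 37 C. GR nuclear translocation read as complemented b-gal luminescence after 1 h RT detection.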

For test [4], the target named is Mitogen-activated protein kinase 10 (Mus musculus) (UniProt Q61831). In words: JNK3 AlphaScreen Assay (AID 530; active = well fitted curve in either direction with a large enough effect, not every such curve was filed as active;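 note: kinase came from lysate of stimulated human HepG2 cells; signal reports phosphorylation of biotinylated GST-cJun 1-79 at Ser73 with 10 µM ATP; % is set by controls: 0 for no effect and ±100 for the full control effect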). The note with it: JNK3 lysate, c-Jun phosphorylation; series mostly up to 57.1 µM. A digest of the protocol: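 Activity was read by AlphaScreen after JNK3-containing HepG2 lysate (cytokine pre-activated) phosphorylated biotinylated GST-cJun with 10 uM ATP at room temperature. Phospho-Ser73 cJun antibody with Protein-A acceptor beads provided detection.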
(In general: Alpha assays give light when donor and acceptor beads are brought close together.)

For test [5], the target named is 3',5'-cyclic-AMP phosphodiesterase 4B (Homo sapiens) (UniProt Q07343). In words: qHTS Assay for Inhibitors of PDE-IV (AID 607; active = well fitted activation curve with a large enough effect in the main read-out, with a control signal flat, not every such curve was filed as active; note: % of control where 0% means no effect). Conditions: HEK293 ACTOne CNG channel cells, membrane potential fluorescence; series mostly up to 22.9 µM. A digest of the protocol:
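HEK293 ACTOne cells with CNG channel (1000/well), endogenous PDE4; membrane potential dye, compounds up to 22.9 uM final. Fluorescence Ex 535/Em 590; RO 20-1724 (100 uM final) as reference.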

Test [6] in a line: qHTS Assay for Lipid Storage Modulators (AID 1519; calls by dose curve). The note with it: Drosophila S3 cells, BODIPY lipid droplet/cell ratio, laser cytometry, cells loaded with oleic acid; for activity change, negative = inhibition: at 57.5 µM (top of the series). The method, boiled down:
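Cells seeded at 5,000 per well were treated with compounds over a concentration series and loaded with oleic acid (400 uM, as added). Lipid droplet fluorescence (488 nm excitation, 500-530 nm channel) was read by laser-scanning cytometry and normalized to 20 uM Triacsin C.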
(In general: Quantitative high-throughput screening tests each substance at several concentrations.)

Test [7] addresses Dual specificity protein kinase CLK4 (Homo sapiens) (UniProt Q9HAZ1). Kind of test: qHTS Assay for Inhibitors of CDC-like Kinase 4 (Kinase-Glo Assay) (AID 1770). Note: % is set by controls: 0 for no effect and ±100 for the full control effect; nearly all actives have a fitted effect of over 65% in size. Conditions: recombinant Clk4, Kinase-Glo ATP depletion luminescence; series mostly up to 66.7 µM. A digest of the protocol: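 Luminescent ATP-depletion read-out (Kinase-Glo) after 4.5 h room-temperature reaction of Clk4 (25 nM final) with RS peptide (100 uM) and ATP (1 uM), pH 7.5 Tris buffer with MgCl2 and DTT.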

Test [8] has the same target. In words: qHTS Assay for Inhibitors of CDC-like Kinase 4 (ADP-Glo Assay) (AID 1771). Note: nearly all actives have a fitted effect of over 70% in size. Note: potency is the fitted concentration of half-maximal effect. The note with it: recombinant CLK4, ADP-Glo luminescence; series mostly up to 80 µM. The method, boiled down: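 ADP production was read by ADP-Glo luminescence after residual ATP depletion, following 1 h room-temperature reaction of 25 nM Clk4, 1 uM ATP and 100 uM RS peptide with MgCl2, EGTA, DTT and Triton X-100.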

Test [9] has the same target. In words: qHTS Assay for Inhibitors of CDC-like Kinase 4 (ADP-FP Assay) (AID 1795). Note: nearly all actives have a fitted effect of over 60% in size. Note: potency is the fitted concentration of half-maximal effect. The note with it: Transcreener ADP fluorescence polarization; series mostly up to 50 µM. The method, boiled down: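 Kinase activity was measured as ADP production using Transcreener orange tracer (4 nM) and ADP antibody (1 ug/mL) fluorescence polarization, with ADP calculated from a calibration curve. The 1 h reaction contained 6.25 nM Clk4, 1 uM ATP and 100 uM RS peptide at pH 7.5 with Mg2+.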

Test [10] has as its target Ubiquitin carboxyl-terminal hydrolase 1 (Homo sapiens) (UniProt O94782). Kind of test: Inhibitors of USP1/UAF1: Pilot qHTS (AID 504865).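 Note: rhodamine fluorescence freed from ubiquitin-rhodamine substrate followed over time; top concentration of the series differs between compounds; % is set by controls: 0 for no effect and ±100 for the full control effect; nearly all actives have a fitted effect of over 35% in size.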 Conditions: purified USP1/UAF1, Ub-rhodamine cleavage fluorescence; series mostly up to 54.9 µM. A digest of the protocol:
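Deubiquitinase activity followed as kinetic rhodamine fluorescence release from 150 nM Ub-Rho. 1 nM USP1/UAF1 with compound, after 15 min room-temperature preincubation, in HEPES pH 7.8 buffer containing TCEP, EDTA, BSA and Tween-20.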

Test [11] is described as follows: AP1 Signaling Pathway (AID 357; active = well fitted curve in either direction with a large enough effect, not every such curve was filed as active; note: % is set by controls: 0 for no effect and ±100 for the full control effect). The note with it: ME-180 AP-1-bla reporter, EGF-induced, beta-lactamase ratio, 5 h; at 7.69 µM (top of the series) unless noted. The method, boiled down: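 Read-out was the 460nm/530nm emission ratio (excitation 405nm) after CCF4 loading for 2.5 hours at room temperature. Cells carried an AP-1-driven beta-lactamase reporter, were stimulated with EC50 EGF plus compound for 5 hours, and AC50 values came from titrations.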

Test [12] has as its target Cytochrome P450 1A2 (Homo sapiens) (UniProt P05177). In words: p450-cyp1a2 (AID 410; calls by dose curve; note: potency is the fitted concentration of half-maximal effect). The note with it: recombinant CYP1A2, luciferin-ME demethylation, luminescence; series mostly up to 57 µM. A digest of the protocol: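 Luminescent demethylation readout: Luciferin-ME (100uM, equal to Km) turned over by 20nM CYP1A2 for 60 min at room temperature after NADPH regeneration addition, following 10 min compound preincubation. Normalization used 57 uM furafylline as full inhibition.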

Test [13] in a line: NFAT Signaling Pathway (AID 444; active = well fitted curve in either direction with a large enough effect, not every such curve was filed as active;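 note: carbachol stimulus at about its EC50 of 1 µM final; % is set by controls: 0 for no effect and ±100 for the full control effect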). Conditions: Jurkat NFAT-bla M1, carbachol, beta-lactamase ratio, 5 h; at 7.69 µM (top of the series) unless noted. A digest of the protocol:
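Jurkat cells with NFAT-driven β-lactamase reporter and co-expressed M1 receptor, stimulated with carbachol (final 1 uM, ~EC50), compound titration, 5 h at 37 °C. CCF4 loaded 1 h at RT; 460/530 nm ratio gave %activity and AC50.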

The nature of test [14]: Stat Signaling Pathway (AID 446; active = well fitted curve in either direction with a large enough effect, not every such curve was filed as active;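 note: ME-180 cervical cancer cells given 40 pM IL-6 alongside compound; SIE-controlled beta-lactamase reporter measured as 460/530 nm FRET emission ratio; % is set by controls: 0 for no effect and ±100 for the full control effect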). Conditions: ME-180 SIE beta-lactamase reporter, IL-6 stimulated, 5 h; at 7.69 µM (top of the series) unless noted. The method, boiled down:
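Normalization used AC90 stimulation (300 pM IL-6) and AC90 inhibition (125 nM pan-JAK inhibitor at 40 pM IL-6). The underlying signal is SIE-driven beta-lactamase in ME-180 cells after 5 h IL-6 exposure with compound.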

Test [15] is described as follows: qHTS Assay for Identification of Small Molecule Agonists for Hypoxia Response Element Signaling Pathway (AID 914; active = well fitted activation curve with a large enough effect in the signal ratio, with a control signal flat, not every such curve was filed as active; the % refers to the signal ratio; note: potency is the fitted concentration of half-maximal effect; for activation: % of control where 0% means no effect). The note with it: ME-180 (cervical carcinoma) HRE-bla reporter, beta-lactamase ratio, CoCl2, 17 h; activation: stronger effect = higher value. A digest of the protocol:
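Reporter activity (beta-lactamase, CCF4 460nm/530nm ratio) in HRE-bla ME-180 cells is recorded after 17 h compound exposure with EC50 CoCl2 at 37 degrees Celsius. AC50 values come from titration data.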

In test [16] the target is Cytochrome P450 3A4 (Homo sapiens) (UniProt P08684). In words: qHTS Assay for Activators of Cytochrome P450 3A4 (AID 885). Note: nearly all actives have a fitted effect of over 65% in size. The note with it: recombinant CYP3A4, Luciferin-PPXE luminescence, 60 min; series mostly up to 57.1 µM. The method, boiled down: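 Human CYP3A4 dealkylates Luciferin-PPXE to luciferin, which luciferase detection converts to light. Substrate was at its KM (25uM), buffer 200mM KPO4, reaction 60 min at RT.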
Sequence of Cytochrome P450 3A4 (Homo sapiens) (P08684 whole entry, looked up): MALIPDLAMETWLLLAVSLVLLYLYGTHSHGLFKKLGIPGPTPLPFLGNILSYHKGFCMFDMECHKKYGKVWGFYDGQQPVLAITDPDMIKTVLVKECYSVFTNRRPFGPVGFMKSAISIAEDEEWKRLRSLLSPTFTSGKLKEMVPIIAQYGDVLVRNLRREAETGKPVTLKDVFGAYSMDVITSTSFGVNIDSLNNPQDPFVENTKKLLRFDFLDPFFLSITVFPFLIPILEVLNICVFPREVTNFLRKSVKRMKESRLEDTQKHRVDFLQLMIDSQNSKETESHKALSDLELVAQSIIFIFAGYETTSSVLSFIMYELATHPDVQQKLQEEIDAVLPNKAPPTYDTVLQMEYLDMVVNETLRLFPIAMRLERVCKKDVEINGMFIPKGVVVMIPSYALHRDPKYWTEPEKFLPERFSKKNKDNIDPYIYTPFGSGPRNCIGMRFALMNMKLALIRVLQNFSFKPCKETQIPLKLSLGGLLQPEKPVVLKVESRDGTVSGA

Setting [17] is: measured here: cell count channel max response.
The mark [18] stands for this setting: measured here: lipid channel max response.

Sequence of 3',5'-cyclic-AMP phosphodiesterase 4B (Homo sapiens) (Q07343 whole entry, looked up): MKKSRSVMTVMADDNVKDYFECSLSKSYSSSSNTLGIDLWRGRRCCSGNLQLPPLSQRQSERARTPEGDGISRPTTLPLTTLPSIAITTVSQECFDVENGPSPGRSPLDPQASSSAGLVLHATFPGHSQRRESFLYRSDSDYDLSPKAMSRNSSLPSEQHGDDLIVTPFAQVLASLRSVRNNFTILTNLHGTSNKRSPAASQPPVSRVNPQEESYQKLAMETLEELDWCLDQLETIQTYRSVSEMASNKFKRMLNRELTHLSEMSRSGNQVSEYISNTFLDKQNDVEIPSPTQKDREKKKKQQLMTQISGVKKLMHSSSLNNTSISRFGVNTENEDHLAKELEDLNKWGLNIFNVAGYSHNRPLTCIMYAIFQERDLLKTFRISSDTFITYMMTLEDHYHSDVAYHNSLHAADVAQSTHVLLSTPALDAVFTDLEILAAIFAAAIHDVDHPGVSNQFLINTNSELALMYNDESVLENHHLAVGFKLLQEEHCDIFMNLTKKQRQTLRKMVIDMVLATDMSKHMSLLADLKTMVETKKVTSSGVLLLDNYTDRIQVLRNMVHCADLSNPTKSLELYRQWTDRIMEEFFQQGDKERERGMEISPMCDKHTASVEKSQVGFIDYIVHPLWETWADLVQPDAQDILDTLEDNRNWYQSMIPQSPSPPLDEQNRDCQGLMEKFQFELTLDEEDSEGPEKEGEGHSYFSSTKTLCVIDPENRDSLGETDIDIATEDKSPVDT
Sequence of Dual specificity protein kinase CLK4 (Homo sapiens) (Q9HAZ1 whole entry, looked up): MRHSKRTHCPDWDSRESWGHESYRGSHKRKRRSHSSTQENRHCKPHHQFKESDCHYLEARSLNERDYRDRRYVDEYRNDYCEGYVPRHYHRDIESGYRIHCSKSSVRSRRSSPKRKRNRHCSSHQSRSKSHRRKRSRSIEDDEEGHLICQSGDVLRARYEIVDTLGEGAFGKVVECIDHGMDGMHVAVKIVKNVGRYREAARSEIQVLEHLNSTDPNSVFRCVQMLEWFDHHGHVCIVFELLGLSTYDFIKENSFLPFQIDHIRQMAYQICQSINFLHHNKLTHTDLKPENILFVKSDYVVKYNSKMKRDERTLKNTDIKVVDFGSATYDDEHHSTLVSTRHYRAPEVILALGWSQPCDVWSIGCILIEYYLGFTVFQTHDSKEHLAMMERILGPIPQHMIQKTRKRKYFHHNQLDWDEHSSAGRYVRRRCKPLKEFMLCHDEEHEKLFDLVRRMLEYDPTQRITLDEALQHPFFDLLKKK
Sequence of Ubiquitin carboxyl-terminal hydrolase 1 (Homo sapiens) (O94782 whole entry, looked up): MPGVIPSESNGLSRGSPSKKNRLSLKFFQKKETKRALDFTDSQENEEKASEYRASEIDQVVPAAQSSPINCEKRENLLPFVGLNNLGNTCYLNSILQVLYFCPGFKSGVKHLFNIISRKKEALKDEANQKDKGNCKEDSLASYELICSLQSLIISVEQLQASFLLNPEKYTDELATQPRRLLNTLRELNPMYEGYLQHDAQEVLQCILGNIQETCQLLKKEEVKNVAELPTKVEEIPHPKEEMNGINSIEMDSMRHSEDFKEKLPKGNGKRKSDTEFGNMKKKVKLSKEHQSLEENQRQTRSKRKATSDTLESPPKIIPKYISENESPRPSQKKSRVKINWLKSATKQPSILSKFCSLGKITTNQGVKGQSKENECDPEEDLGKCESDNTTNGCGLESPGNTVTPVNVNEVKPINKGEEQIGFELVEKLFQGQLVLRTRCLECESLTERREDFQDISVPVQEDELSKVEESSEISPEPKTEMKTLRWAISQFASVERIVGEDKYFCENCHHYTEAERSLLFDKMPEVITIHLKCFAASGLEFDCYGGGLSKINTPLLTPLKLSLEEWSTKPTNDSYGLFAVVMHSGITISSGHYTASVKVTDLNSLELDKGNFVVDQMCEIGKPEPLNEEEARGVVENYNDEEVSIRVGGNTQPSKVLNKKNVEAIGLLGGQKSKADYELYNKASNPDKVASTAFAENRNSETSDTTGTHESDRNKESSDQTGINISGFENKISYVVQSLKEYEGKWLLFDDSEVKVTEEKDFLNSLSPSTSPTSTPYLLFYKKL
Sequence of Lysosomal acid glucosylceramidase (Homo sapiens) (P04062 whole entry, looked up): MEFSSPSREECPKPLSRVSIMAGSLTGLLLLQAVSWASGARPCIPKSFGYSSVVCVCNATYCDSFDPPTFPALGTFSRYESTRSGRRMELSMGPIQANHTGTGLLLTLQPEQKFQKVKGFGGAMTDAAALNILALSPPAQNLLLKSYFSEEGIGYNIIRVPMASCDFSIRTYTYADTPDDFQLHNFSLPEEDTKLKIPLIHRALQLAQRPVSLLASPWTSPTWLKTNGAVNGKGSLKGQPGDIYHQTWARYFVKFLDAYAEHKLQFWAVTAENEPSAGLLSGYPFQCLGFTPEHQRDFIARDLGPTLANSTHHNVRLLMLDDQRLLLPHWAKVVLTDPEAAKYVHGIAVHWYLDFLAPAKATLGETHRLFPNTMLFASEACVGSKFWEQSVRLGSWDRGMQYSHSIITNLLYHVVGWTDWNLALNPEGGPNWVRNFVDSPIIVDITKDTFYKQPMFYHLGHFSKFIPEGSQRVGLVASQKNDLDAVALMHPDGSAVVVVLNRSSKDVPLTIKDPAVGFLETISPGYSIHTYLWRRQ
Sequence of Cytochrome P450 1A2 (Homo sapiens) (P05177 whole entry, looked up): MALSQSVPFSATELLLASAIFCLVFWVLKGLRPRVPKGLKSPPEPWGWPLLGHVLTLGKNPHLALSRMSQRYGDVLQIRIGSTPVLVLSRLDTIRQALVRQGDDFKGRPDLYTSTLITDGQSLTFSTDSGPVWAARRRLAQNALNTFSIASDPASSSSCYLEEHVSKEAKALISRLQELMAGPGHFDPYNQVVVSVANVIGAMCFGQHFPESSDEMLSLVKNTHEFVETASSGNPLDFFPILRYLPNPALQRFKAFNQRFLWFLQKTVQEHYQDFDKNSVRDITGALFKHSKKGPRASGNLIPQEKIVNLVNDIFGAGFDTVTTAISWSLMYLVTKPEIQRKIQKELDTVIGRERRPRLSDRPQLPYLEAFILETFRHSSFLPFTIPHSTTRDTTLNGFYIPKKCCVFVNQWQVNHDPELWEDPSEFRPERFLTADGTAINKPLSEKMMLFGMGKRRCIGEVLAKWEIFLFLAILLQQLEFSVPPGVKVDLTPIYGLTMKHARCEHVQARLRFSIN

`COCCn1c(=O)c(-c2ccc(Cl)cc2)nc2cnc(N3CCNCC3)nc21`: the Potency is > 11.4 µM (inactive) in [1], > 9.22 µM (inactive) in test [2] and > 46 µM (inactive) in test [3]. The Potency result in test [4], in [5], in test [7], in [8], in [9] and in test [10] was “inactive” each time. Also, the activity change, negative = inhibition in test [6] is 5.4% (inactive). Further, the max response in test [6] (setting [17]) was 20.2%; in test [6] (setting [18]), 21.3%.
On to `CN1CCN(c2ncc3nc(-c4cccc(C#N)c4)c(=O)n(C)c3n2)CC1`, for which the Potency in test [1] is > 11.4 µM (inactive); in test [12], 12.6 µM (active); in test [2] it was > 9.22 µM (inactive); in test [3] it was > 46 µM (inactive). Besides, the activity change, negative = inhibition in test [11] was 0.861% (inactive); in [13] it was 13.1% (inactive); in test [6], 1.68% (inactive). For the same compound, the activity, negative = inhibition in [14] is -0.0628% (inactive). The Potency result in test [4], in [5], in test [7] and in [10] was “inactive” in each case. The max response was 0.187% in [6] (setting [17]) and 0.284% in test [6] (setting [18]).
Turning to `COc1ccc(-c2nc3cnc(OC)nc3n(C[C@H]3CCCO3)c2=O)cc1`, the results for the Potency in test [1], in test [2] and in test [3] were > 11.4 µM (inactive), > 9.22 µM (inactive) and > 46 µM (inactive), respectively. For the same compound, the activity change, negative = inhibition in test [11] was -17.7% (inactive); in [13], 11.8% (inactive); in test [6] it was 0.324% (inactive). Also, the activity, negative = inhibition in [14] is -12.4% (inactive). The Potency result in test [4], in [7], in test [9] and in test [10] was “inactive” in each case. The max response worked out at 2.19% in test [6] (setting [17]) and 1.25% in [6] (setting [18]).
Turning to `FC(F)(F)c1ccccc1-c1ccc2ncnc(NCCN3CCOCC3)c2c1`, the values for the Potency in [1], in test [2] and in [3] were 8.84 µM (active), > 46 µM (inactive) and > 46 µM (inactive), respectively. In addition, the activity change, negative = inhibition in test [13] is 10.2% (inactive); in test [6] it was -5.53% (inactive). In test [14], the activity, negative = inhibition was -13.9% (inactive). In addition, the Potency entry in test [4], in test [7], in [9] and in [10] was “inactive” in each case. In addition, in test [15], the activation is -0.346% (inactive). In addition, the max response in test [6] (setting [17]) is 3.86%; in test [6] (setting [18]), -2.12%.
For `COc1cccc(-c2nc(NC3CCNCC3)c3ccccc3n2)c1`, the Potency in test [1] was > 11.4 µM (inactive); in test [12], 12.6 µM (active); in test [3] it was > 46 µM (inactive); in [8], 11.2 µM (active); in test [9], 12.6 µM (active). Also, the figures for the activity change, negative = inhibition in test [11], in test [13] and in test [6] were 14.7% (inactive), 23.4% (inactive) and 4.76% (inactive), respectively. Further, the activity, negative = inhibition in [14] was 5.39% (inactive). Further, the Potency entry in [4], in [5], in test [16] and in test [10] was “inactive” each time. Moreover, the max response in test [6] (setting [17]) amounted to 12.9%; in [6] (setting [18]) it was 4.05%.
As for `Clc1ccccc1-c1cncnc1NCCN1CCOCC1`, the Potency in test [1] is > 11.4 µM (inactive); in [2] it was > 46 µM (inactive); in test [3], > 46 µM (inactive); in test [15], 3.16 µM (active). In [14], the activity, negative = inhibition was 7.26% (inactive). The Potency entry in test [4], in test [5], in test [7], in [8], in [9] and in [10] was “inactive” each time. Also, the activity change, negative = inhibition in test [6] was 1.35% (inactive). Moreover, the results for the max response in test [6] (setting [17]) and in test [6] (setting [18]) were 18.6% and 20.3%, respectively.
